In PubChem BioAssay AID1159580 (chemical genetic matrix, 2015):
About 2,000 (36%) of roughly 5,500 compounds were called active. Inconclusive results (about 18%) are left out. Cut-off read from the data, not from the text of the source: active = normalized growth mostly below about 0.91 (no sharp cut-off); inconclusive = no clear call, values can overlap the other calls; inactive = mostly above about 0.92. This is one part of the list.

Test: chemical genetic growth profiling, strain panel (AID 1159580);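 note: tested at 20 µM; growth read once vehicle control cultures reached saturation at 30 °C; 1 = growth at the plate median or of vehicle wells; lower values mean less growth of the strain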
Conditions: growth OD
[1] = S. cerevisiae deletion strains, locus YDL101C, strain DUN1, hits give low values
[2] = S. cerevisiae deletion strains, locus YHR030C, strain SLT2, hits give low values

Measured: normalized growth

FC(F)(F)c1ccc(-c2nc(-c3ccc4c(c3)OCCCO4)cs2)cc1
inactive: S. cerevisiae deletion strains, locus YAL013W, strain DEP1, hits give low values 1.03 | S. cerevisiae deletion strains, locus YBR229C, strain ROT2, hits give low values 1.01 | S. cerevisiae deletion strains, locus YCL061C, strain MRC1, hits give low values 0.99 | [1] 0.965 | S. cerevisiae deletion strains, locus YDL134C, strain PPH21, hits give low values 1 | S. cerevisiae deletion strains, locus YDR150W, strain NUM1, hits give low values 1.01 | S. cerevisiae deletion strains, locus YEL061C, strain CIN8, hits give low values 1.01 | S. cerevisiae deletion strains, locus YGR078C, strain PAC10, hits give low values 1.01 | S. cerevisiae deletion strains, locus YGR229C, strain SMI1, hits give low values 1.01 | [2] 1.05 | S. cerevisiae deletion strains, locus YHR087W, strain rtc3, hits give low values 1.03 | S. cerevisiae deletion strains, locus YJR043C, strain POL32, hits give low values 0.997 | S. cerevisiae deletion strains, locus YJR075W, strain HOC1, hits give low values 1.02 | S. cerevisiae deletion strains, locus YKL190W, strain CNB1, hits give low values 1.01 | S. cerevisiae deletion strains, locus YLR039C, strain RIC1, hits give low values 1.07 | S. cerevisiae deletion strains, locus YLR058C, strain SHM2 (second series), hits give low values 0.998 | S. cerevisiae deletion strains, locus YLR085C, strain ARP6, hits give low values 1.1 | S. cerevisiae deletion strains, locus YLR262C, strain YPT6, hits give low values 1.02 | S. cerevisiae deletion strains, locus YML094W, strain GIM5, hits give low values 1.04 | S. cerevisiae deletion strains, locus YMR219W, strain ESC1, hits give low values 1.01 | S. cerevisiae deletion strains, locus YMR263W, strain SAP30, hits give low values 0.988 | S. cerevisiae deletion strains, locus YMR307W, strain GAS1, hits give low values 0.987 | S. cerevisiae deletion strains, locus YNL153C, strain GIM3, hits give low values 0.992 | S. cerevisiae deletion strains, locus YNL298W, strain CLA4 (second series), hits give low values 1.02 | S. cerevisiae deletion strains, locus YNL322C, strain KRE1, hits give low values 1.01 | S. cerevisiae deletion strains, locus YNR030W, strain Alg12, hits give low values 1.01 | S. cerevisiae deletion strains, locus YPL055C, strain LGE1, hits give low values 1.06 | S. cerevisiae deletion strains, locus YPL241C, strain CIN2, hits give low values 1.03 | S. cerevisiae deletion strains, locus YPR135W, strain CTF4, hits give low values 1.27 | S. cerevisiae strains, strain wild type, hits give low values 1.01

O=C(NCc1cccs1)c1csc(Cc2c(Cl)cccc2Cl)n1
inactive: S. cerevisiae deletion strains, locus YAR019C, strain CDC15, hits give low values 0.986 | S. cerevisiae deletion strains, locus YBL105C, strain PKC1, hits give low values 0.969 | S. cerevisiae deletion strains, locus YBR135W, strain CKS1, hits give low values 0.972 | S. cerevisiae deletion strains, locus YBR136W, strain MEC1, hits give low values 0.995 | S. cerevisiae deletion strains, locus YBR160W, strain CDC28, hits give low values 0.979 | S. cerevisiae deletion strains, locus YDL017W, strain CDC7, hits give low values 0.987 | S. cerevisiae deletion strains, locus YDL028C, strain MPS1, hits give low values 0.969 | [1] 0.981 | S. cerevisiae deletion strains, locus YDL108W, strain KIN28, hits give low values 0.987 | S. cerevisiae deletion strains, locus YDL132W, strain cdc53, hits give low values 0.978 | S. cerevisiae deletion strains, locus YDL214C, strain PRR2, hits give low values 0.992 | S. cerevisiae deletion strains, locus YDR052C, strain DBF4, hits give low values 0.996 | S. cerevisiae deletion strains, locus YDR054C, strain cdc34, hits give low values 0.971 | S. cerevisiae deletion strains, locus YDR226W, strain ADK1, hits give low values 0.971 | S. cerevisiae deletion strains, locus YDR477W, strain SNF1, hits give low values 0.978 | S. cerevisiae deletion strains, locus YER123W, strain YCK3, hits give low values 0.985 | S. cerevisiae deletion strains, locus YER133W, strain GLC7, hits give low values 0.996 | S. cerevisiae deletion strains, locus YFL009W, strain cdc4, hits give low values 0.957 | S. cerevisiae deletion strains, locus YFL029C, strain CAK1, hits give low values 0.98 | S. cerevisiae deletion strains, locus YFR003C, strain YPI1, hits give low values 0.991 | S. cerevisiae deletion strains, locus YFR019W, strain FAB1, hits give low values 0.988 | S. cerevisiae deletion strains, locus YFR028C, strain CDC14, hits give low values 0.982 | S. cerevisiae deletion strains, locus YGR040W, strain KSS1, hits give low values 0.994 | S. cerevisiae deletion strains, locus YGR052W, strain FMP48, hits give low values 1.06 | S. cerevisiae deletion strains, locus YGR092W, strain DBF2, hits give low values 0.95 | [2] 0.924 | S. cerevisiae deletion strains, locus YHR079C, strain IRE1, hits give low values 0.992 | S. cerevisiae deletion strains, locus YHR082C, strain KSP1, hits give low values 1.02 | S. cerevisiae deletion strains, locus YHR205W, strain SCH9, hits give low values 0.988 | S. cerevisiae deletion strains, locus YIL147C, strain SLN1, hits give low values 0.985 | S. cerevisiae deletion strains, locus YJL095W, strain BCK1, hits give low values 1.01 | S. cerevisiae deletion strains, locus YJL128C, strain PBS2, hits give low values 0.937 | S. cerevisiae deletion strains, locus YJL157C, strain FAR1, hits give low values 0.998 | S. cerevisiae deletion strains, locus YJR016C, strain ILV3, hits give low values 0.99 | S. cerevisiae deletion strains, locus YJR066W, strain TOR1 (second series), hits give low values 0.98 | S. cerevisiae deletion strains, locus YJR066W, strain TOR1, hits give low values 0.956 | S. cerevisiae deletion strains, locus YKL048C, strain ELM1, hits give low values 1 | S. cerevisiae deletion strains, locus YKL067W, strain YNK1, hits give low values 0.996 | S. cerevisiae deletion strains, locus YKL101W, strain HSL1, hits give low values 1 | S. cerevisiae deletion strains, locus YKL193C, strain SDS22, hits give low values 0.99 | S. cerevisiae deletion strains, locus YKL203C, strain TOR2, hits give low values 1.07 | S. cerevisiae deletion strains, locus YLR113W, strain HOG1, hits give low values 0.981 | S. cerevisiae deletion strains, locus YLR133W, strain CKI1, hits give low values 0.99 | S. cerevisiae deletion strains, locus YLR403W, strain SFP1, hits give low values 0.994 | S. cerevisiae deletion strains, locus YML070W, strain DAK1, hits give low values 1 | S. cerevisiae deletion strains, locus YMR001C, strain CDC5, hits give low values 0.986 | S. cerevisiae deletion strains, locus YMR205C, strain PFK2 (second series), hits give low values 1.01 | S. cerevisiae deletion strains, locus YMR277W, strain FCP1, hits give low values 0.982 | S. cerevisiae deletion strains, locus YNL006W, strain LST8, hits give low values 0.987 | S. cerevisiae deletion strains, locus YNL020C, strain ARK1, hits give low values 1.01 | S. cerevisiae deletion strains, locus YNL161W, strain CBK1, hits give low values 0.994 | S. cerevisiae deletion strains, locus YNL183C, strain NPR1, hits give low values 1.07 | S. cerevisiae deletion strains, locus YNL207W, strain RIO2, hits give low values 0.981 | S. cerevisiae deletion strains, locus YNL222W, strain SSU72, hits give low values 0.983 | S. cerevisiae deletion strains, locus YNL307C, strain MCK1 (second series), hits give low values 1.01 | S. cerevisiae deletion strains, locus YOL078W, strain AVO1, hits give low values 0.991 | S. cerevisiae deletion strains, locus YOL136C, strain PFK27, hits give low values 1.01 | S. cerevisiae deletion strains, locus YOR061W, strain CKA2, hits give low values 0.992 | S. cerevisiae deletion strains, locus YOR119C, strain RIO1, hits give low values 1.03 | S. cerevisiae deletion strains, locus YOR231W, strain MKK1, hits give low values 0.988 | S. cerevisiae deletion strains, locus YOR329C, strain SCD5, hits give low values 0.985 | S. cerevisiae deletion strains, locus YPL031C, strain PHO85, hits give low values 0.988 | S. cerevisiae deletion strains, locus YPL153C, strain RAD53, hits give low values 0.994 | S. cerevisiae deletion strains, locus YPL204W, strain HRR25, hits give low values 1 | S. cerevisiae deletion strains, locus YPL209C, strain IPL1, hits give low values 0.988 | S. cerevisiae deletion strains, locus YPL256C, strain CLN2, hits give low values 0.985 | S. cerevisiae deletion strains, locus YPR025C, strain CCL1, hits give low values 0.982 | S. cerevisiae deletion strains, locus YPR106W, strain ISR1, hits give low values 0.968 | S. cerevisiae deletion strains, locus YPR111W, strain DBF20, hits give low values 0.965 | S. cerevisiae deletion strains, strain NNK1, hits give low values 0.977 | S. cerevisiae deletion strains, strain TSCII, hits give low values 0.986
